# FLuc counter: inhibits or activates purified firefly luciferase, miR-21 counter-screen; P08659; purified FLuc, Km substrates, luminescence inhibition; Potency, µM (highest dose often 57.5 µM), most hits filed as inhibitors; 360,000 compounds, 6.9% hits; further: nearly all actives have a fitted effect of over 55% in size
# Target sequence (P08659 whole entry, looked up): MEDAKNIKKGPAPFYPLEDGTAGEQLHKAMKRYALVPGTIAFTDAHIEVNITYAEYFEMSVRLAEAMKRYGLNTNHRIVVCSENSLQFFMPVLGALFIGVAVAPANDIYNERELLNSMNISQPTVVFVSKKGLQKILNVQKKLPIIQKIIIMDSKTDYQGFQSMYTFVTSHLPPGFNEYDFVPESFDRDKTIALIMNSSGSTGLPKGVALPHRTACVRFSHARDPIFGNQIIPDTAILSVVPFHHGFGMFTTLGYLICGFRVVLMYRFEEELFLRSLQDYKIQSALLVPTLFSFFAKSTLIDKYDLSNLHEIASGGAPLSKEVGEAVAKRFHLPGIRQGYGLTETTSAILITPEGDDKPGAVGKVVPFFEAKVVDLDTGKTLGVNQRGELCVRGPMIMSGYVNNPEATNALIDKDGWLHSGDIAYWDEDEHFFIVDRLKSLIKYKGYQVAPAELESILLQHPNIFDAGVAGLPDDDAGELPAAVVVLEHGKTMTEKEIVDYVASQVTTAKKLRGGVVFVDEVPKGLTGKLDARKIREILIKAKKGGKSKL
#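 Biochemical qHTS of compounds, final roughly 60 µM downward over six points, against 10 nM purified firefly luciferase using Km concentrations of substrates (10 uM D-luciferin, 10 uM ATP) in Tris acetate pH 7.5 buffer; luminescence output.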
# ELG1 genotox: genotoxicity induction in ELG1-luciferase HEK293T cells; HEK293T ELG1-luciferase reporter, luminescence, 16 h; Potency, µM (series often up to 46 µM), most hits filed as activators; 330,000 compounds, 1.3% hits; further: nearly all actives have a fitted effect of over 60% in size
#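 ELG1-luciferase HEK293T cells, 2,000/well; compound pinned in; 16 hr, 37 °C, 5% CO2; ONE-Glo, 30 min RT; luminescence on CCD imager.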
# Rab9 prom act: activators of Rab9 promoter; Huh7 Rab9 promoter-luciferase reporter, luminescence, 24 h; Potency, µM (series often up to 9.22 µM), hits mostly activators; 320,000 compounds, 2.8% hits; AID 485297; further: nearly all actives have a fitted effect of over 60% in size
#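 Using Huh7 cells stably transfected with Rab9 promoter–luciferase, compounds were incubated 24 h at 37 °C, 5% CO2; luciferase luminescence was read 10 min after reagent addition.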
# KinaseGlo FLuc: Kinase-Glo luciferase inhibition (counter-screen); Kinase-Glo luciferase, ATP luminescence, 8 min; Potency, µM (top dose mostly 38.3 µM), usual class: inhibitors; 200,000 compounds, 0.28% hits; AID 1379; Q27757; further: nearly all actives have a fitted effect of over 60% in size
#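 Substrate mix (final 50 mM imidazole pH 7.2, 50 mM KCl, 7 mM MgCl2, 10 uM ATP, 0.01% Tween 20, 0.05% BSA) plus pin-tool compound, then Kinase-Glo detection mix; 8 min ambient, luminescence read.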
# SMN2 splice up: SMN2 splice variant enhancement; Potency, µM (highest dose often 46.1 µM), usual class: activators; AID 1458; 210,000 compounds, 2.8% hits; HEK293 SMN2-luciferase splicing reporter, luminescence, 30-36 h; further: nearly all actives have a fitted effect of over 55% in size
#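 qHTS luciferase splicing reporter: luminescence rises when SMN2 exon 7 is included in transfected HEK293 cells. Compound exposure lasted 30-36 h at 37C, with 4.5 mM final sodium butyrate as control, followed by a ONE-Glo read.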
# NPC1 prom act: activates the NPC1 promoter; AID 485313; Huh7 NPC1 promoter luciferase reporter, 24 h; 320,000 compounds, 2.4% hits; Potency, µM (doses to about 9.22 µM), actives largely listed as activators; further: nearly all actives have a fitted effect of over 60% in size
#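 Compounds in DMSO were transferred onto Huh7 NPC1-luciferase reporter cells pre-incubated 2 h; after 24 h at 37 °C, Amplite reagent was dispensed and luminescence recorded 10 min later.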
# A number is an active result; i = inactive; ? = inconclusive; nt = no result shown; [ ] = another dose, or the depositor's remark. In the library only some 7.3% were active in any assay of this set; here they are far more common. The call rests on the fitted dose curve; in most records, active means well fitted curve in the direction sought with a large enough effect; inconclusive means small, poorly fitted or top-dose-only effect, or another doubt; inactive means no such curve, though single readings can be large; an effect the other way counts as inactive or inconclusive.
SMILES,FLuc counter,ELG1 genotox,Rab9 prom act,KinaseGlo FLuc,SMN2 splice up,NPC1 prom act
O=C(Cn1cnc2c(NCc3ccccc3)ncnc21)NCC1CCCO1 (configuration not stated),nt,i,nt,nt,nt,nt
O=C(COC(=O)c1ccc(O)cc1O)c1ccc2c(c1)OCO2,8.5µM,i,i,nt,nt,?
COc1ccc(C/C(C)=N/NC(=S)Nc2ccccc2F)cc1,15µM,8.2µM,2.5µM,i,i,3.2µM
COC(=O)COc1ccc2c(-c3ccc(OC)cc3)cc(=O)oc2c1,?,i,i,i,i,i
O=C(COC(=O)c1ccccc1[N+](=O)[O-])c1ccc(C2CCCCC2)cc1,0.13µM,i,i,11µM,i,i
COc1ccc(-c2nc(-c3ccccc3OC)no2)cc1OC,15µM,i,?,i,?,3.5µM
Cc1cc(NC(=O)c2c(F)cccc2Cl)no1,i,i,i,i,i,i
N/C(=N\OC(=O)C12CC3CC(CC(C3)C1)C2)c1ccccn1,7.57µM,?,i,i,i,i
CSc1cccc(N2C(=O)N(CC(=O)NCc3ccccc3Cl)c3ccccc3S2(=O)=O)c1,i,nt,nt,nt,nt,nt
COc1ccc2nc(N3C(=O)CC(C(C)c4ccccc4)C3=O)sc2c1 (configuration not stated),21µM,i,i,nt,nt,i
Cc1ccc(NC(=O)c2oc3ccccc3c2NC(=O)c2ccc3c(c2)OCO3)cc1,6.75µM,i,i,i,i,i
Cc1cc(N2CCCC2)ccc1/C=C1/C(=O)N(C)C(=S)N1C,i,i,i,i,i,i
Cn1cc(-c2cc3n(n2)CCC(=O)N3CC(=O)NCc2ccc(Cl)cc2)c2ccccc21,i,nt,nt,nt,nt,nt
CCN(CC)c1ccc(/C=N/NC(=O)c2ccco2)c(O)c1,5.36µM,23.1µM,i,nt,nt,i
CCn1cc(C(=O)N2CCN(c3ccccc3OC)CC2)c(=O)c2cc(S(=O)(=O)N3CCC(C)CC3)ccc21,i,nt,nt,nt,i,nt
O=C(Nc1ccc(Br)cc1)N1CCC(CN2CCCC2)CC1,i,nt,nt,nt,nt,nt
Cc1cc(-c2ccccc2)n(-c2ccccc2)n1,15µM,?,?,nt,nt,?
COc1ccc(C(CNC(=O)c2cccc([N+](=O)[O-])c2)N2CCOCC2)cc1 (configuration not stated),i,nt,nt,nt,nt,nt
c1ccc(-n2nnnc2SCc2cn3ccccc3n2)cc1,i,i,i,i,i,i
COc1ccc(NC(=S)N2CCCCC2c2cccnc2)cc1 (configuration not stated),17µM,i,i,nt,nt,i
CCOC(=O)c1sc(=NC(=O)c2ccc(F)cc2)n(C)c1C,0.67µM,?,i,nt,nt,i
CCNC(=O)NC(=O)C(C)Oc1ccc(Br)cc1Br (configuration not stated),17µM,?,i,i,?,i
Cc1ccccc1-c1nc(CN2CCC(C(=O)NC(C)C)CC2)c(C)o1,i,nt,nt,nt,i,nt
CC(=O)c1cc2c(cc1NC(=O)c1ccc(Cl)cc1)OCCO2,i,i,i,nt,nt,i
COc1ccc(C2=NN3C(C2)c2ccccc2OC32C(=O)N(C)c3ccccc32)cc1 (configuration not stated),11µM,15µM,i,i,i,i
SMILES,FLuc counter,ELG1 genotox,Rab9 prom act,KinaseGlo FLuc,SMN2 splice up,NPC1 prom act
Nc1nonc1C(=O)N/N=C/c1ccc(-c2cccc(C(=O)O)c2)o1,17µM,i,i,i,i,i
O=C(Nc1ccccc1Cl)C1CCN(c2nc3ccccc3[nH]2)CC1,i,nt,nt,nt,nt,nt
O=C(c1cc(-c2cccc(Cl)c2)on1)N1CCN(c2ccccc2)CC1,?,i,i,nt,i,i
Cc1ccccc1OCc1nc2ccccc2n1C,8.5µM,?,4µM,nt,nt,3.2µM
Nc1cccc(C(=O)OCC(=O)c2ccccc2)c1,1.3µM,?,3.5µM,i,10µM,3.2µM
CS(=O)(=O)Nc1ccc(-c2cn3cccnc3n2)cc1,?,i,i[1.84 µM],nt,nt,i
COc1cccc(C(=O)N/N=C/c2ccc(OC3CSC3)cc2)c1,15µM,?,i,i,i,i
Cc1ccc(-n2nc(C)c3c(C(F)(F)F)cc(-c4cccnc4)nc32)cc1Cl,i,nt,nt,nt,i,nt
O=C(COc1ccc(N2C(=O)c3ccccc3C2=O)cc1)c1ccccc1,i,i,i,i,i,i
COc1ccc(C2C3=C(CCCC3=O)Nc3nc(-c4cc(OC)c(OC)c(OC)c4)nn32)cc1OC (configuration not stated),i,21µM,i,i,8.9µM,i
CCOC(=O)c1ccc(Nc2c(-c3ccc(N(C)C)cc3)nc3nc[nH]n23)cc1,i,nt,nt,nt,nt,nt
COc1ccc(CN(Cc2ccco2)C(=O)c2ccccc2F)cc1,i,nt,nt,nt,i,nt
O=C(c1cc(-c2ccco2)on1)N1CCCc2ccccc21,?,i,i,i,i,i
CCOC(=O)c1ccc(N/N=C/c2cc(Br)cc([N+](=O)[O-])c2O)cc1,1.2µM,i,i,?,i,i
Cn1nnnc1SCCCNCc1ccccc1OCc1ccc(F)cc1,i,nt,nt,nt,nt,nt
COc1ccc(Cl)cc1NC(=O)CSc1nc2ccccc2nc1N1CCCCC1,i,nt,nt,nt,i,nt
CCCCCCSc1nsc(NC(C)=O)n1,?,?,?,i,i,?
COc1ccc(/C=N/NC(=O)c2ccc(COc3ccccc3Cl)o2)c(OC)c1C,i,i,i,i,i,i
Nc1ncnc2c1ncn2[C@@H]1O[C@H](COP(=O)(O)O)[C@@H](O)[C@H]1O,i,i,i,nt,i,i
Nc1c(C(=O)NC2CCCC2)sc2nc(-c3cccs3)ccc12,i,?,i,i,i,i
O=C(NNC(=S)NC1CCCCC1)c1ccc2c(c1)OCO2,?,i,1µM,i,5.6µM,?
Cc1nc2ccc(NC(=O)Cc3ccsc3)cc2s1,12µM,11.6µM,?,i,?,2.82µM
Cc1cc(C)n2cc(-c3ccc(Cl)cc3)c(C(=O)O)c2n1,?,16µM,2.5µM,i,13µM,2.8µM
Cn1c(COc2ccc(C(=O)O)cc2)nc2ccccc21,i,i,i[1.84 µM],nt,nt,i
C#CCn1c(/C=C/c2ccc(Cl)cc2)nc2ccccc21,0.19µM,nt,nt,nt,2.5µM,nt
SMILES,FLuc counter,ELG1 genotox,Rab9 prom act,KinaseGlo FLuc,SMN2 splice up,NPC1 prom act
CCC(C)NC(=O)c1cc(-c2ccccc2O)on1 (configuration not stated),?,?,?,i,i,i
CC(C)c1ccc(C(=O)Nc2ccc(CN3CCOCC3)cc2)cc1,11µM,i,i,nt,nt,i
COc1cccc2cc(-c3csc(NC(=O)CCC(=O)NCCCN4CCC(C)CC4)n3)c(=O)oc12,9.53µM,?,0.708µM,nt,nt,1.41µM
CS(=O)(=O)Nc1ccc(C(=O)Nc2ccc3ccccc3c2)cc1,2.4µM,?,0.63µM,nt,nt,?
Cc1occc1C(=O)Nc1ccccc1C(=O)O,26.9µM,?,i,i,i,i
Oc1ccccc1-c1cc(-c2ccc3c(c2)OCCO3)n[nH]1,0.34µM,0.37µM,0.71µM,i,3.2µM,0.5µM
COc1ccc(C(=O)Cc2ccc3c(c2)OCO3)c(O)c1,2.7µM,?,4µM,i,5.6µM,2.8µM
CC/C(=N\Nc1nncc2ccccc12)c1ccc(F)cc1,12µM,16.4µM,?,nt,nt,?
CCN(CC)c1ccc(C=C2C(=O)OC(C)(C(C)(C)C)OC2=O)cc1 (configuration not stated),i,i,i,i,i,i
COc1ccc2c(c1)C(c1ccc([N+](=O)[O-])cc1)=NNC(c1ccco1)=N2,13.5µM,i,i,i,i,i
Cc1ccc2c(c1)C=CC(C)N2C(=O)c1ccccc1 (configuration not stated),i,i,i,i,i,i
